The record followed here is PubChem BioAssay (NCATS).

Records with an inconclusive call do not appear. A number with no mark means an inactive call. The source made the active and inactive calls. Calls come from the whole dose curve; as a rule, active = well fitted curve in the direction sought with a large enough effect; inconclusive = small, poorly fitted or top-dose-only effect, or another doubt; inactive = no such curve, though single readings can be large; an effect the other way counts as inactive or inconclusive.

The target in assay [1] is Rap guanine nucleotide exchange factor 3 (Homo sapiens) (UniProt O95398). Description: Confirmatory qHTS for antagonist of cAMP-regulated guanine nucleotide exchange factor 3 (EPAC1) (AID 1645880). Note: nearly all actives have a fitted effect of over 55% in size. Note: potency is the fitted concentration of half-maximal effect. A digest of the protocol:
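Released BODIPY-GDP fluoresces less than Rap1-bound BODIPY-GDP; the signal is followed at 480/540 nm at 5-min intervals over 30 min, after 5 min at room temperature. Reactions contain 100 nM EPAC1, 250 nM RAP1B-BODIPY-GDP and 50 uM GDP; results are normalized to ATA and DMSO.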

Assay [2] has the same target. Description: Confirmatory qHTS for agonist of cAMP-regulated guanine nucleotide exchange factor 3 (EPAC1) (AID 1645881).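 Note: EPAC1 catalysed release of BODIPY-GDP from Rap1B seen as fluorescence loss; 100% = effect of cAMP agonist control; nearly all actives have a fitted effect of over 75% in size.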
Assay [3] deals with Rap guanine nucleotide exchange factor 4 (Homo sapiens) (UniProt Q8WZA2). Description: Confirmatory qHTS for agonist of cAMP-regulated guanine nucleotide exchange factor 4 (EPAC2) (AID 1645884;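 note: nucleotide exchange releases bodipy-GDP from Rap1 and this lowers its fluorescence; nearly all actives have a fitted effect of over 65% in size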; note: potency is the fitted concentration of half-maximal effect; for activation: % is set by controls: 0 for no effect and ±100 for the full control effect). (In general: Quantitative high-throughput screening tests each substance at several concentrations.)
The target is the same in assay [4]. Description: Confirmatory qHTS for antagonist of cAMP-regulated guanine nucleotide exchange factor 4 (EPAC2) (AID 1645885). Note: nearly all actives have a fitted effect of over 25% in size.
For assay [5], the target named is Rap guanine nucleotide exchange factor 3 (Homo sapiens) (UniProt O95398). Description: Counterscreen qHTS for antagonist of cAMP-regulated guanine nucleotide exchange factor 3 (EPAC1) (AID 1645888). Note: % of control where 0% means no effect. A digest of the protocol: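 Rap1B–BODIPY-GDP (250 nM) with 50 uM GDP; compounds pin-transferred to 9.74 nM–152 uM final (activator) or from 7.32 nM upwards (inhibitor). Fluorescence Ex/Em 480/540 nm read at 5 and 30 min, then after adding cAMP or buffer, at room temperature.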
For orientation: A counterscreen serves to expose hits that act by an unwanted route or on another target.

Rap guanine nucleotide exchange factor 3 (Homo sapiens), sequence (O95398 whole entry, looked up): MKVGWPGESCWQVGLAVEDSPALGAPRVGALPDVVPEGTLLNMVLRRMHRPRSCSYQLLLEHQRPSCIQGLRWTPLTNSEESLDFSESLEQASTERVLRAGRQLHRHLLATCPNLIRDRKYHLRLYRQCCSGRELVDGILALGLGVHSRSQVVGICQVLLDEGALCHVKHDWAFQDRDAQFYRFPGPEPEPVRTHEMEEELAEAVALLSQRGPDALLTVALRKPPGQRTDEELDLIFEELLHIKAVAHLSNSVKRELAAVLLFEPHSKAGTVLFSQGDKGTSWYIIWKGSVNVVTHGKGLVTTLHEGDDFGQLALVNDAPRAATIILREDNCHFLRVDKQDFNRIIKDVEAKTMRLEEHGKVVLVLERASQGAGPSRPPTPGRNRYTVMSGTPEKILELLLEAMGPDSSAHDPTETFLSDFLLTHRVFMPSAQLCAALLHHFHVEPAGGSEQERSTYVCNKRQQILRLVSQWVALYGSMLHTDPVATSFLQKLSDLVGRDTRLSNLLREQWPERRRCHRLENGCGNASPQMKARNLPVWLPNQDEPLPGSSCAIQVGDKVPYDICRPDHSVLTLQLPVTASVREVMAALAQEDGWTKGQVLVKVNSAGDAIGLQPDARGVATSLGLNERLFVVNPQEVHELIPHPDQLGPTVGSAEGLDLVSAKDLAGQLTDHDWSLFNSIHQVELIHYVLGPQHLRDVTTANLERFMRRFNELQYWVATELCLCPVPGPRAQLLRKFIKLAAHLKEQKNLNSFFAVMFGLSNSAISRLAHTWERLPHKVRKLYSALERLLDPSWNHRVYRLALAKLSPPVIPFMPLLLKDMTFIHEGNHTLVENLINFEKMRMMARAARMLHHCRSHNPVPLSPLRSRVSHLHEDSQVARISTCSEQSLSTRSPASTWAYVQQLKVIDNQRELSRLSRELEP
Rap guanine nucleotide exchange factor 4 (Homo sapiens), sequence (Q8WZA2 whole entry, looked up): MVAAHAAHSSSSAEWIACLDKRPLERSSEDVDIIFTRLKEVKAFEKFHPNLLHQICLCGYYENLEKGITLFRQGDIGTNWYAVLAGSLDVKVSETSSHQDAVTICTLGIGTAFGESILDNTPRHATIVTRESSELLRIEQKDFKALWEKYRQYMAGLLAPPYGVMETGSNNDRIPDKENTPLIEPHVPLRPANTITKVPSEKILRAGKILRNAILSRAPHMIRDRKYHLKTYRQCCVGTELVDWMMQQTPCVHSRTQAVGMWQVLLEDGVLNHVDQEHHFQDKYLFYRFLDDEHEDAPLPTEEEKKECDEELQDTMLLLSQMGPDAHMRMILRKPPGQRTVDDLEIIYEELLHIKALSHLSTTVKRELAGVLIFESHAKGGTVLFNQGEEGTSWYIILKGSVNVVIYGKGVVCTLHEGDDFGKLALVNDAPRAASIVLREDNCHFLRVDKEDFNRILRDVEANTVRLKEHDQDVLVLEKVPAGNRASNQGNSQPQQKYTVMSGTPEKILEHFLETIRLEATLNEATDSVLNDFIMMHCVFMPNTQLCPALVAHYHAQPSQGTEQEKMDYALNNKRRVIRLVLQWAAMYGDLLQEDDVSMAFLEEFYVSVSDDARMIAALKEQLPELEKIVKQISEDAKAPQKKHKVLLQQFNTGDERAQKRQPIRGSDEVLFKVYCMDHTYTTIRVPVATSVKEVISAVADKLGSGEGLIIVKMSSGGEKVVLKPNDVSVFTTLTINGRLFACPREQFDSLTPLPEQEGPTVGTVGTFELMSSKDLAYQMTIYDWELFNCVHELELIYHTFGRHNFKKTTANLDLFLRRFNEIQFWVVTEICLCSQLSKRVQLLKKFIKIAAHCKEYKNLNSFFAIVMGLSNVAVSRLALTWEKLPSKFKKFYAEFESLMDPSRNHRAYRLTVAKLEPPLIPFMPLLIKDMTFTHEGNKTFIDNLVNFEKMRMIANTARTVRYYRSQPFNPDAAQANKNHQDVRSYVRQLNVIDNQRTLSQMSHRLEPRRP

On to `CCCCCCc1ccc(N2C[C@H](Cc3ccccc3)[C@@H](CC(=O)Nc3ccccc3)C2=O)cc1`, for which the Potency result in assay [1], in assay [2], in assay [3] and in assay [4] was “inactive” throughout.

Regarding `COc1ccc(C(=O)NC2CCCc3ccccc32)c(OC)c1OC` (centres undefined), the Potency result in assay [1], in assay [2] and in assay [4] was “inactive” each time. In addition, in assay [3], the activation was 0% [at 17.1 µM, percent relative to cAMP agonist control].

For `CC(C(=O)Nc1ccccc1C(F)(F)F)n1nc(-c2ccccc2)c2c(c1=O)CCCC2` (centres undefined), the Potency result in assay [1], in assay [2], in assay [3] and in assay [4] was “inactive” in each case.

Consider `COc1cc(CCN(C(=O)c2cccc(S(C)(=O)=O)c2)C(CCc2ccccc2)c2nc3ccccc3[nH]2)cc(OC)c1` (centres undefined), for which the Potency entry in assay [1], in assay [2], in assay [3] and in assay [4] was “inactive” in each case.

`Cc1[nH]c2ccccc2c1/C=C/c1ccnc2ccccc12`: the Potency entry in assay [1], in assay [2], in assay [3] and in assay [4] was “inactive” throughout.

With `Cc1[nH][nH]c(=O)c1C(c1c(C)[nH][nH]c1=O)c1cn(Cc2ccccc2Cl)c2ccccc12`, the Potency in assay [1] was 75.7 µM (active). For the same compound, the Potency entry in assay [2], in assay [3] and in assay [4] was “inactive” throughout.

Turning to `CC(=O)CCc1oc2ccc(C)cc2c1-c1ccccc1`, the Potency entry in assay [1], in assay [2], in assay [3] and in assay [4] was “inactive” each time.

Regarding `C/C(CC(=O)Nc1ccc2ccccc2c1)=N\NC(=O)c1cnccn1`, the Potency entry in assay [1], in assay [2], in assay [3] and in assay [4] was “inactive” in each case.

Consider `COc1ccc(NC(=O)Cn2c(SCc3cc(C)ccc3C)nc3ccncc32)c(OC)c1OC`, for which the Potency result in assay [1], in assay [2] and in assay [3] was “inactive” each time. In addition, in assay [4], the outcome was “inactive [at 12.7 µM]”.

Consider `CC/C(=N/NC(=O)c1ccc2c(c1)OCO2)c1ccccc1O`, for which the Potency in assay [1] is 15.1 µM (active). The Potency result in assay [2], in assay [3], in assay [4] and in assay [5] was “inactive” in each case.

In the case of `CCN(CCn1cccn1)Cc1c(C(=O)N2CCCCCCC2)nc2ccc(Cl)cn12`, the Potency entry in assay [1], in assay [2], in assay [3] and in assay [4] was “inactive” each time.

As for `O=C(Nc1ccc(Cl)cc1)N[C@@H]1CC[C@H](CCNS(=O)(=O)c2ccccc2F)O[C@@H]1CO`, the Potency result in assay [1], in assay [2], in assay [3] and in assay [4] was “inactive” in each case.

On to `O=C(C[N+]12CN3CN(CN(C3)C1)C2)c1ccc(I)cc1`, for which the Potency result in assay [1], in assay [2], in assay [3] and in assay [4] was “inactive” throughout.

Regarding `C1=Cc2ccccc2/C1=C\c1ccc2c(c1)OCO2`, the Potency result in assay [1], in assay [2], in assay [3] and in assay [4] was “inactive” throughout.

For `Cc1cc(C)c(-c2c(N)cc(Br)cc2Br)c(N)c1`, the Potency result in assay [1], in assay [2], in assay [3], in assay [4] and in assay [5] was “inactive” throughout.

Take `COCOCCn1cc(CN2CCS(=O)(=O)N(Cc3ccc(-c4ccc(C)cc4)cc3)C(CC(C)C)C2=O)nn1` (centres undefined): the Potency result in assay [1], in assay [2] and in assay [4] was “inactive” each time. The activation in assay [3] was 9.16% [at 17.1 µM, percent relative to cAMP agonist control].

With `COc1ccc(CCn2c(=N)c(S(=O)(=O)c3ccc(C)cc3)cc3c(=O)n4ccccc4nc32)cc1`, in assay [1], the Potency is 79.4 µM (active). Further, the Potency entry in assay [2] and in assay [4] was “inactive” in each case. Further, the activation in assay [3] is -30.1% [at 17.1 µM, percent relative to cAMP agonist control].

As for `CC(c1ccc(N(C)C)cc1)c1ccnc2ccccc12` (centres undefined), the Potency result in assay [1], in assay [2], in assay [3] and in assay [4] was “inactive” in each case.

As for `N#Cc1cc(NC(=O)c2ccc(Cl)cc2)ccc1Sc1ccccc1`, the Potency entry in assay [1], in assay [2], in assay [3] and in assay [4] was “inactive” in each case.

Turning to `COc1cc2c(C#N)c(N3CCCC3)nc(N)c2c(N)n1`, in assay [1], the Potency is 37.9 µM (active). In addition, the Potency result in assay [2], in assay [3] and in assay [4] was “inactive” throughout.

`Cc1nc2ccccc2c(=O)n1/N=C/c1ccccc1O`: in assay [1], the Potency was 35.5 µM (active). Further, the Potency entry in assay [2] and in assay [4] was “inactive” in each case. The activation in assay [3] is 1.94% [at 17.1 µM, percent relative to cAMP agonist control].

In the case of `Cc1cccc(NC(=O)CC2Nc3cccc4cccc(c34)NC2=O)c1` (centres undefined), the Potency in assay [1] is 75.7 µM (active). For the same compound, the Potency result in assay [2], in assay [3] and in assay [4] was “inactive” each time.

As for `O=C(O)c1[nH]c2ccccc2c1C(c1cc(Cl)cc([N+](=O)[O-])c1O)c1c(C(=O)O)[nH]c2ccccc12`, in assay [1], the Potency was 37.9 µM (active). The Potency result in assay [2], in assay [3] and in assay [4] was “inactive” throughout.

Regarding `COc1ccc(Br)cc1CN(C)C(=O)c1ccccc1OCc1c(C)noc1C`, the Potency entry in assay [1], in assay [2], in assay [3] and in assay [4] was “inactive” each time.

With `O=C(COC(=O)/C=C/c1cccc(C(F)(F)F)c1)NC(=O)NC1CCCC1`, the Potency result in assay [1], in assay [2] and in assay [4] was “inactive” in each case. Further, the activation in assay [3] is 4.78% [at 17.1 µM, percent relative to cAMP agonist control].

As for `COc1ccc(SC[C@H](C)CN2CC[C@H](C)CCC2=O)cc1`, the Potency entry in assay [1], in assay [2], in assay [3] and in assay [4] was “inactive” throughout.

With `COC(=O)c1cn(C(=O)c2ccc(OC)cc2)c2ccccc12`, the Potency result in assay [1], in assay [2] and in assay [4] was “inactive” throughout. Besides, in assay [3], the Potency is 31.6 µM (active).

With `Cc1cc(NC(=O)CSc2nc(-c3ccccc3)nc3c2c(=O)n(C)c(=O)n3C)no1`, the Potency entry in assay [1], in assay [2] and in assay [4] was “inactive” each time. Moreover, the activation in assay [3] was 0% [at 17.1 µM, percent relative to cAMP agonist control].
